# Measurements from publication PMC7862700, “An all-to-all approach to the identification of sequence-specific readers for epigenetic DNA modifications on cytosine”.
# Columns and labels:
# Experiment in all cases: DAPPL (digital affinity profiling via proximity ligation, sequencing); 10 mM Tris-HCl pH 7.5, 50 mM NaCl, 1 mM DTT, 4% glycerol, room temperature, 30 min; GST-TFs on glutathione beads, 16-mer random dsDNA library, 0.1% formaldehyde crosslink after washing; high values mean tight binding
# [1] = target: T1, FEV (Homo sapiens, UniProt Q99581 1-238); conditions: protein: recombinant; tags: N-terminal GST; dsDNA, one strand shown
# T1 sequence: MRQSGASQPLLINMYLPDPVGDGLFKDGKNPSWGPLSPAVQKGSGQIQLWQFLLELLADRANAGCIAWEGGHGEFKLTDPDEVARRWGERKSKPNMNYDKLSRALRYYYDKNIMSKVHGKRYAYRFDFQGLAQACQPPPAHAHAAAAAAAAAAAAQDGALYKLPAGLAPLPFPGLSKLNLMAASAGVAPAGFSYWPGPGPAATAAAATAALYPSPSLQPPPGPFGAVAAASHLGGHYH
# Outline: (§1)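 Human transcription factors fused to GST were expressed in yeast, captured on glutathione beads, given DNA barcodes and pooled with a GST-only negative control. Pools were incubated with 200 nmole of a 16-mer random double-stranded DNA library in Tris/NaCl/DTT/glycerol buffer at room temperature for 30 min. They were then washed, crosslinked with 0.1% formaldehyde, proximity-ligated (BsaI/T4 ligase, 1 h, 37 °C), PCR-amplified and sequenced on an Illumina NextSeq500. Binding signal is each 6-mer's read frequency for a factor divided by its frequency for the GST control.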
# [2] = target: ETV5 (Homo sapiens, UniProt P41161 1-510); conditions: protein: recombinant; tags: N-terminal GST; dsDNA, one strand shown
# Sequence of ETV5 (P41161 whole entry): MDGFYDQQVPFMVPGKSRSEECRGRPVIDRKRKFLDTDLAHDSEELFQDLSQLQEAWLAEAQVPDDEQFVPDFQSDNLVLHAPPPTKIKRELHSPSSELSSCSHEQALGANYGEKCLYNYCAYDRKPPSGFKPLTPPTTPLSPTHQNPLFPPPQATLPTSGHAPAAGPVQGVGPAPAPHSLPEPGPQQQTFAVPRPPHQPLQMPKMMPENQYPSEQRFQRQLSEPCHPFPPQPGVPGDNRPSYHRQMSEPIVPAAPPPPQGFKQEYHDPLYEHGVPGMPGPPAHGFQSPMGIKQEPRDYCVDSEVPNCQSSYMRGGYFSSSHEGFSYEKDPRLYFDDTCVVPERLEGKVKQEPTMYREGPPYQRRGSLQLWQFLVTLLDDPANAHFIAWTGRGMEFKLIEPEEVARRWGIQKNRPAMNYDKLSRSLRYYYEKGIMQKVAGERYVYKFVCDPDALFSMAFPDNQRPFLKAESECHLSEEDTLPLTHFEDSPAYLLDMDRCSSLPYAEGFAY
# Outline: as §1
# [3] = target: HSF1 (Homo sapiens, UniProt Q00613 1-529); conditions: protein: recombinant; tags: N-terminal GST; chain copies: 3; dsDNA, one strand shown
# Sequence of HSF1 (Q00613 whole entry): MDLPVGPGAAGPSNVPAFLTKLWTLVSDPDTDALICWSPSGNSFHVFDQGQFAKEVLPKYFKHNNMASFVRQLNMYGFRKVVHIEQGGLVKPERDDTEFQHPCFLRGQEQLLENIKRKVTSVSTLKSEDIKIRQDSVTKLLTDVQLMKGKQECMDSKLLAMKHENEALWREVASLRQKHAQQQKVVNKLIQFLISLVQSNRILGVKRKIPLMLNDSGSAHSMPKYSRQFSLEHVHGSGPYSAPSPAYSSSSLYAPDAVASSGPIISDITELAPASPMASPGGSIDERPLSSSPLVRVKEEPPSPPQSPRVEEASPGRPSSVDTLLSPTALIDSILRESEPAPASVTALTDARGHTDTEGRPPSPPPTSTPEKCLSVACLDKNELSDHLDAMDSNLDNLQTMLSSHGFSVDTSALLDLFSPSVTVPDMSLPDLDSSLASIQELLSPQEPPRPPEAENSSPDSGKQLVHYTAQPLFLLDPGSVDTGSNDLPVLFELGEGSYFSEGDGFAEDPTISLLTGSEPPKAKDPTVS
# Outline: as §1
# [4] = target: T2, SPIC (Homo sapiens, UniProt Q8N5J4 1-248); conditions: protein: recombinant; tags: N-terminal GST; dsDNA, one strand shown
# T2 sequence: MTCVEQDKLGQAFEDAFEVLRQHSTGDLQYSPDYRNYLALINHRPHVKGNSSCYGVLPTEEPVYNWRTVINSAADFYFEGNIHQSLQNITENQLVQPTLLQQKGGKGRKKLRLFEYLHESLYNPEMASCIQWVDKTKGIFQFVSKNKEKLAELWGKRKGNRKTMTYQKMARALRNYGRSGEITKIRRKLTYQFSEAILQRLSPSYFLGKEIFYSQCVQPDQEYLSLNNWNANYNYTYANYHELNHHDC
# Outline: as §1
# [5] = target: ELF4 (Homo sapiens, UniProt Q99607 1-663); conditions: protein: recombinant; tags: N-terminal GST; dsDNA, one strand shown
# Sequence of ELF4 (Q99607 whole entry): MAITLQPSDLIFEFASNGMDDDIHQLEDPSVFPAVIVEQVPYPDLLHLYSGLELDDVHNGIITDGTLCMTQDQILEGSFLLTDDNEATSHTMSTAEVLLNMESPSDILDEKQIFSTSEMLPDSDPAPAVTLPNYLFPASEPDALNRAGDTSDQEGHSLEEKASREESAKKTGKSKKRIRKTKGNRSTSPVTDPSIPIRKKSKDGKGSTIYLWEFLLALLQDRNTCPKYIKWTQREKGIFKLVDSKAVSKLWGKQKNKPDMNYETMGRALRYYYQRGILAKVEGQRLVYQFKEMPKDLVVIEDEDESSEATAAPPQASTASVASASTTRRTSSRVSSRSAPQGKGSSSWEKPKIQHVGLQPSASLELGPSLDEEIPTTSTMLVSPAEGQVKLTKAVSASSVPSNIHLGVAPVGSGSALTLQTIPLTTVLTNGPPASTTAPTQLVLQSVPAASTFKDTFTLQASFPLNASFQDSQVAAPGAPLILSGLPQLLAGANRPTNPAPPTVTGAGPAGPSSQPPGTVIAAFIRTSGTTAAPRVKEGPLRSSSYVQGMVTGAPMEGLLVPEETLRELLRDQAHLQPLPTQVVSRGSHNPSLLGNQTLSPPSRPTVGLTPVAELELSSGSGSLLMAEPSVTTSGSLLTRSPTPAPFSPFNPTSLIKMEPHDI
# Outline: as §1
# [6] = target: T3, ELK4 (Homo sapiens, UniProt P28324-2 1-405); conditions: protein: recombinant; tags: N-terminal GST; dsDNA, one strand shown
# T3 sequence: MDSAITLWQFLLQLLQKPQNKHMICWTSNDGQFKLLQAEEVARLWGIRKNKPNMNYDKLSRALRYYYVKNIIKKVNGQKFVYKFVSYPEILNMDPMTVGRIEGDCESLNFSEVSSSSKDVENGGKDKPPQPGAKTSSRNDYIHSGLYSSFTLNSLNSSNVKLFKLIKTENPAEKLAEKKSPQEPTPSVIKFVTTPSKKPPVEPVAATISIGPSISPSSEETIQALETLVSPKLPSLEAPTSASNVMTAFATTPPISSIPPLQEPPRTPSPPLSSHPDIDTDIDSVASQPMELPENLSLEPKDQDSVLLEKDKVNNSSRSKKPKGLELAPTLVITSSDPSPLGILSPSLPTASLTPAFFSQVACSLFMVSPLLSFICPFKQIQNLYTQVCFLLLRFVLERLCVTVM
# Outline: as §1
# [7] = target: T4, ETV2 (Homo sapiens, UniProt O00321 1-342); conditions: protein: recombinant; tags: N-terminal GST; dsDNA, one strand shown
# T4 sequence: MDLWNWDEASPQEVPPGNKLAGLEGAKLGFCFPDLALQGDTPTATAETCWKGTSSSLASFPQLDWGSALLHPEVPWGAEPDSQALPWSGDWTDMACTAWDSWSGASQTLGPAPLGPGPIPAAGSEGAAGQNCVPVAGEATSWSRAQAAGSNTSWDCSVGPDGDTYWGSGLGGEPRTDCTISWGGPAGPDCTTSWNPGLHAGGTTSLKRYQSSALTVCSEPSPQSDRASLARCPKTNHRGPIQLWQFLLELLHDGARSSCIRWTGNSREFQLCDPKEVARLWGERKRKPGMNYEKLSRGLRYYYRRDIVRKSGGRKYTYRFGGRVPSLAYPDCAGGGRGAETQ
# Outline: as §1
# [8] = target: T5, ELF3 (Homo sapiens, UniProt P78545 1-371); conditions: protein: recombinant; tags: N-terminal GST; dsDNA, one strand shown
# T5 sequence: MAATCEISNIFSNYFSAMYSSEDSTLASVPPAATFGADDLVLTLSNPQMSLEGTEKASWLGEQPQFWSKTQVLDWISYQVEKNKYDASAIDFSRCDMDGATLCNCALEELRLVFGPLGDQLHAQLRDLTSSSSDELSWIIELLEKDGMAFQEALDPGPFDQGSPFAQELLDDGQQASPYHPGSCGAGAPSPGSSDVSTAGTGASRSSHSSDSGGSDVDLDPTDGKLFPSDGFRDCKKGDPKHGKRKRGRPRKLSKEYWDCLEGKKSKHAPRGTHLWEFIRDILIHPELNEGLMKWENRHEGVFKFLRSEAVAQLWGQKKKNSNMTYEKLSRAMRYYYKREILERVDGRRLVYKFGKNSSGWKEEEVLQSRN
# Outline: as §1
# [9] = target: CRX (Homo sapiens, UniProt O43186 1-299); conditions: protein: recombinant; tags: N-terminal GST; dsDNA, one strand shown
# Sequence of CRX (O43186 whole entry): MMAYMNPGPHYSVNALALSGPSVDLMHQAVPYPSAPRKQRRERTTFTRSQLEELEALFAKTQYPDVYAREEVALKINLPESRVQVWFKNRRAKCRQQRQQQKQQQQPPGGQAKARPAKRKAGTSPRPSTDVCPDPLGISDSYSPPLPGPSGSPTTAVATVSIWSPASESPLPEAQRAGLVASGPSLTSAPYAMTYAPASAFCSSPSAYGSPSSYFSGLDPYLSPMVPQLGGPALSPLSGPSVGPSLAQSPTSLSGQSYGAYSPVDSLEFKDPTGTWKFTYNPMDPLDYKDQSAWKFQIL
# Outline: as §1
# [10] = target: ETV1 (Homo sapiens, UniProt P50549 1-477); conditions: protein: recombinant; tags: N-terminal GST; dsDNA, one strand shown
# Sequence of ETV1 (P50549 whole entry): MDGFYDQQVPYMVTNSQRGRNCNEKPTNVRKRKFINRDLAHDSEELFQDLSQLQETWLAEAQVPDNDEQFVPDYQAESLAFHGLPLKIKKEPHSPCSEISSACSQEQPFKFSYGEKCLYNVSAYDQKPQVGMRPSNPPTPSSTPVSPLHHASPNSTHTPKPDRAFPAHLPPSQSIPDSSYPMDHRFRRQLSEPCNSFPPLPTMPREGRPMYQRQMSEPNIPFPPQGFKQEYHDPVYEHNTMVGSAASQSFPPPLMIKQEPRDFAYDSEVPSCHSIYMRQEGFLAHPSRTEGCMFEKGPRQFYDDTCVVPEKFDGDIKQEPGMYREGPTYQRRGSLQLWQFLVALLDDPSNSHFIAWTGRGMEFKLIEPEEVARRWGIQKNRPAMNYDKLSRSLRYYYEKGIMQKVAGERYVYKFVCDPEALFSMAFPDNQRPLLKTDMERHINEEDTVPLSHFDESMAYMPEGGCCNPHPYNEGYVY
# Outline: as §1
sequence,measurement,setting,value
TTCTAC,binding signal,[1],"1.5 fold enrichment (6-mer frequency, TF over GST control)"
same,binding signal,[2],"1.55 fold enrichment (6-mer frequency, TF over GST control)"
same,binding signal,[3],"2.46 fold enrichment (6-mer frequency, TF over GST control)"
same,binding signal,[4],"1.7 fold enrichment (6-mer frequency, TF over GST control)"
same,binding signal,[5],"1.48 fold enrichment (6-mer frequency, TF over GST control)"
same,binding signal,[6],"1.59 fold enrichment (6-mer frequency, TF over GST control)"
same,binding signal,[7],"1.53 fold enrichment (6-mer frequency, TF over GST control)"
same,binding signal,[8],"1.64 fold enrichment (6-mer frequency, TF over GST control)"
same,binding signal,[9],"1.69 fold enrichment (6-mer frequency, TF over GST control)"
same,binding signal,[10],"1.56 fold enrichment (6-mer frequency, TF over GST control)"
